An excerpt weighted towards active compounds, which were near 12% of everything screened.
Sfp PPTase inh: qHTS Assay for Inhibitors of Bacillus subtilis Sfp phosphopantetheinyl transferase (PPTase); Biochemical Sfp PPTase activity, qHTS; Potency, µM, inactives show largest response in the series, negative = inhibition, hits mostly inhibitors; 3.5% of 310,000 active;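 also: the enzyme is Sfp with the accession as filed and its product quenches rhodamine fluorescence; 0% = enzyme reaction without inhibitor and -100% = no enzyme wells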
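Sfp 15 nM + cpd, 15 min RT; start w/ rhodamine-CoA 5 uM, BHQ-2-YbbR 12.5 uM (final); 50 mM Hepes pH 7.6, 10 mM MgCl2, 0.01% NP-40, 0.01% BSA; read 525/598 nm at 0 and 30 min.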
TDP1 inh: qHTS Assay for Inhibitors of Tyrosyl-DNA Phosphodiesterase (TDP1); Tyrosyl-DNA phosphodiesterase 1 (Homo sapiens), Q9NUW8; recombinant TDP1, AlphaScreen DNA substrate cleavage; Potency, µM (top dose mostly 130 µM), for the others: at the top dose activity change, negative = inhibition, usual class: inhibitors; 0.28% of 350,000 active; also: % is scaled to controls: 0 for no effect and ±100 for the full control effect; nearly all actives have a fitted effect of over 40% in size
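E. coli-derived human Tdp1, 1 nM final. Cpd preinc 15 min RT; substrate 15 nM final, 5 min RT; AS bead mix 10 ug/ml final, 10 min RT. Signal loss = tyrosine-FITC cleavage. No-enzyme wells = max signal.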
G9a inh: qHTS Assay for Inhibitors of Histone Lysine Methyltransferase G9a; Potency, µM (series often up to 102 µM), for the others: top-dose activity, negative = inhibition, usual class: inhibitors; G9a H3K9 monomethylation, AlphaScreen, 2 h; 8.8% of 350,000 active; also: % is scaled to controls: 0 for no effect and ±100 for the full control effect; nearly all actives have a fitted effect of over 75% in size
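Step 1: enzyme (final 20 nM) with compound, 15 min RT. Step 2: substrate peptide 500 nM and SAM 20 uM, 2 h RT. Step 3: anti-H3K9me1 antibody and AlphaScreen beads, 10 min, then plate read.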
JMJD2A Tudor: qHTS Assay for Inhibitors of JMJD2A-Tudor Domain. 4.4% of 390,000 active. Potency, µM (doses to about 114 µM), without a hit: at the top dose activity change, negative = inhibition, usual class: inhibitors. Lysine-specific demethylase 4A (Homo sapiens), O75164. AlphaScreen JMJD2A-Tudor / H3K4me3 peptide binding; also: % is scaled to controls: 0 for no effect and ±100 for the full control effect; nearly all actives have a fitted effect of over 50% in size
HP1b binding inh: HTS for Inhibitors of HP1-beta Chromodomain Interactions with Methylated Histone Tails | AlphaScreen HP1-beta / biotin-H3K9me3 peptide binding | Potency, µM (top dose mostly 114 µM), inactives show top-dose activity change, negative = inhibition, actives largely listed as inhibitors | 0.56% of 390,000 active | AID 540317, 2011; also: nearly all actives have a fitted effect of over 70% in size
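Compound inhibition of the preformed complex between 50 nM HP1-beta and 50 nM biotinylated H3K9me3 peptide was read by AlphaScreen. Buffer was PBS pH 7.4 with 0.01% Tween-20. Incubations ran 30 min at room temperature, with 10 ug/mL donor/acceptor beads.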
BAZ2B block: qHTS Assay for Inhibitors of BAZ2B; Bromodomain adjacent to zinc finger domain protein 2B (Homo sapiens), Q9UIF8; AlphaScreen BAZ2B-H3K14Ac peptide displacement; Potency, µM (titrated, usually from 114 µM), inactives show at the top dose activity change, negative = inhibition, most hits filed as inhibitors; 4.4% of 360,000 active; AID 504333, 2011; also: % is scaled to controls: 0 for no effect and ±100 for the full control effect; nearly all actives have a fitted effect of over 60% in size
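Inhibition is scored as reduced AlphaScreen emission. The BAZ2B/b-H3(5-23)K14Ac complex (50 nM each) in PBS pH 7.4, 0.01% Tween-20 meets compound (up to 110 uM) for 30 min at RT before bead addition.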
Numbers without * were called inactive; ? = inconclusive; . = no result shown; [ ] = another dose, or the depositor's remark. Calls follow the shape of the dose curve; as a rule, active = well fitted curve in the direction sought with a large enough effect; inconclusive = small, poorly fitted or top-dose-only effect, or another doubt; inactive = no such curve, though single readings can be large; an effect the other way counts as inactive or inconclusive. Potency is read from the fitted curve at half-maximal effect.

SMILES | Sfp PPTase inh | TDP1 inh | G9a inh | JMJD2A Tudor | HP1b binding inh | BAZ2B block
CC(C)(c1ccccc1)c1ccc(OCCCNCCO)cc1 | -28.3% | 3.9% | -23.1%[12.7 µM] | -15.3%[11.4 µM] | -6.7% | 56.2µM*
Cc1ccc2c(c1)c1c(n2CC(O)Cn2c(C)nc3ccccc32)CCCC1 (configuration not stated) | 9.6% | 6.5% | -24.3% | ? | 7.5% | 8.7%
COCCCn1c(=O)c2sccc2n2c(CCCC(=O)Nc3cccc(OC)c3)nnc12 | . | 7.7% | -26.3%[59 µM] | -12.5% | 27.5% | -16.1%
CCOC(=O)C1CCN(S(=O)(=O)Cc2ccccc2)C1=O (configuration not stated) | -1.6% | -5.1% | 5.9%[59 µM] | -5.8% | 7.3% | 2.3%
CCCN1C(=O)/C(=C/c2ccc(C)o2)SC1=Nc1ccc(OCC)cc1 | 7.94µM* | 8.8% | ? | ? | -14.3% | ?
CCCN1C2CCCC1CC(NC(=O)c1ccc(OC)cc1)C2 (configuration not stated) | 23.7% | . | -9.3% | -6.2% | 11.5% | -28.7%
O=C(CSc1nnc(NC(=O)c2ccccc2F)s1)NCC1CCCO1 (configuration not stated) | 50.1µM* | 3.8% | 14.1µM* | ? | 9.9% | -5.2%
CC(C)(C)c1ccc(C(=O)NC(=S)Nc2ccc(N3CCOCC3)cc2)cc1 | -2.1% | -0.6% | -13.2% | -17.1% | 8.2% | -12.3%
COc1cccc(/C=C/C(=O)N2CCN(S(=O)(=O)c3ccccc3)CC2)c1OC | 4.1% | 3.1% | 50.1µM* | -2.0% | 29.2% | ?
O=C(NC(=S)Nc1cnc2ccccc2c1)c1ccccc1 | 56.2µM* | 0.0% | ? | -12.7% | 38.3% | -37.9%
CN(CCCC1CCCC1)C(=O)CC1C(=O)NCCN1Cc1ccc(F)cc1 (configuration not stated) | -3.8% | 2.5% | 79.4µM* | -25.5% | 19.5% | ?
O=C(NCC1CCCO1)c1ccccc1OCc1ccc(Cl)cc1 (configuration not stated) | . | 1.1% | 9.6% | -5.0% | 25.1% | 7.0%
CC1CCC2C(=O)N3C(CCC(C)[C@H]3c3ccccc3Br)C(=O)N2C1c1ccccc1Br (some centres not stated) | -3.1% | 11.1%[21 µM] | . | . | . | .
COc1ccc(S(=O)(=O)N2CCN(c3ccccc3)CC2)cc1-c1noc(C)n1 | . | 8.6% | 4.7%[59 µM] | -13.7% | 39.5% | -4.7%
COc1ccc(C(=O)NCc2ccco2)cc1S(=O)(=O)NC1CC1 | . | 0.4%[56.1 µM] | 9.9%[2.33 µM] | -10.4% | 41.4% | 2.0%
COc1cc(C2NCC(c3ccc(Cl)cc3Cl)c3c2[nH]c2ccccc32)cc(OC)c1OC (configuration not stated) | ? | 5.5% | -17.7%[59 µM] | 44.7µM* | ? | 35.5µM*
CCOP(=O)(O)c1ccccc1OCCOCCOc1ccccc1P(=O)(O)OCC | 17.1% | -2.0% | 56.2µM* | ? | 27.5% | ?
CCN1CCN(C(=S)c2ccc(OCC(=O)NCc3ccccc3)cc2)CC1 | 22.4µM* | 3.7% | 10µM* | -27.0% | -14.6% | -16.6%
CC(O)c1nc2ccccc2n1CCCc1ccccc1 (configuration not stated) | 6.0% | 3.5% | 10.0% | -17.0% | 7.8% | ?
Cc1ccc(C)c(OCCOCCN2CC(C)OC(C)C2)c1C (configuration not stated) | ? | . | 12.6µM* | 1µM* | ? | 25.1µM*
C=CCOc1ccc(CN(C)CC(O)COc2ccc(CCC(C)=O)cc2)cc1 (configuration not stated) | -25.6% | 0.6% | 10µM* | 1µM* | ? | -26.0%
COc1ccc(OC(=O)Nc2ccccc2)cc1 | 11.5% | 1.0% | 0.7%[59 µM] | 0.0% | 18.5% | 6.6%
Cc1cc(OCCN2CCCC2)ccc1[N+](=O)[O-] | -5.7% | -4.7% | 7.94µM* | 3.16µM* | -12.4% | ?
CCC(C)C(=O)O[C@H]1C[C@@H](C)C=C2C=C[C@H](C)[C@H](CC[C@@H]3C[C@@H](O)CC(=O)O3)C21 (some centres not stated) | 8.2% | 7.1% | . | . | . | .

Assay outcomes from PubChem BioAssay.
